Data published in PubChem BioAssay AID1159580 (chemical genetic matrix, 2015).
In all, about 5,500 compounds went through this assay and about 2,000 (36%) were called active. Another 18% or so got no clear call; they are omitted. Rule as the data show it: active = normalized growth mostly below about 0.91 (no sharp cut-off); inconclusive = no clear call, values can overlap the other calls; inactive = mostly above about 0.92. The list shows a part of the results.

Experiment: chemical genetic growth profiling, strain panel (AID 1159580);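 also: tested at 20 µM; growth read once vehicle control cultures reached saturation at 30 °C; 1 = growth at the plate median or of vehicle wells; lower values mean less growth of the strain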
Conditions: S. cerevisiae deletion strains, growth OD

Measured: normalized growth

CC(=O)Oc1cccc(C(=O)O)c1OC(C)=O
inactive: locus YAL013W, strain DEP1, stronger effect = lower value 1.01 | locus YBR021W, strain FUR4, stronger effect = lower value 0.987 | locus YBR229C, strain ROT2, stronger effect = lower value 1 | locus YCL029C, strain bik1, stronger effect = lower value 1 | locus YDL035C, strain GPR1, stronger effect = lower value 1.03 | locus YDL074C, strain BRE1, stronger effect = lower value 1.01 | locus YDL101C, strain DUN1, stronger effect = lower value 1.01 | locus YDL134C, strain PPH21, stronger effect = lower value 1.01 | locus YDL185W, strain tfp1, stronger effect = lower value 1.02 | locus YDL192W, strain arf1, stronger effect = lower value 1.02 | locus YDR101C, strain arx1, stronger effect = lower value 0.985 | locus YDR162C, strain NBP2, stronger effect = lower value 1.02 | locus YDR318W, strain mcm21, stronger effect = lower value 1.01 | locus YDR388W, stronger effect = lower value 1.01 | locus YDR502C, strain sam2, stronger effect = lower value 1 | locus YEL061C, strain CIN8, stronger effect = lower value 1.01 | locus YER110C, stronger effect = lower value 1.02 | locus YER155C, strain BEM2, stronger effect = lower value 1 | locus YER167W, strain BCK2, stronger effect = lower value 1.01 | locus YGL078C, strain dbp3, stronger effect = lower value 1.01 | locus YGL086W, strain mad1, stronger effect = lower value 0.997 | locus YGL248W, strain PDE1, stronger effect = lower value 1.01 | locus YGR078C, strain PAC10, stronger effect = lower value 1.01 | locus YGR135W, strain pre9, stronger effect = lower value 1.04 | locus YGR252W, strain gcn5, stronger effect = lower value 1 | locus YHR030C, strain SLT2, stronger effect = lower value 1.01 | locus YHR079C, strain IRE1 (second series), stronger effect = lower value 1.01 | locus YHR094C, strain hxt1, stronger effect = lower value 1.01 | locus YHR129C, strain ARP1, stronger effect = lower value 1.01 | locus YHR200W, strain rpn10, stronger effect = lower value 1.02 | locus YIL066C, strain RNR3, stronger effect = lower value 1.01 | locus YIL073C, strain SPO22, stronger effect = lower value 1.05 | locus YIL125W, strain kgd1, stronger effect = lower value 1.01 | locus YIR030C, strain dcg1, stronger effect = lower value 1.01 | locus YJL095W, strain BCK1, stronger effect = lower value 1.01 | locus YJL134W, strain LCB3, stronger effect = lower value 1 | locus YJL168C, strain set2, stronger effect = lower value 1.02 | locus YJL187C, strain SWE1 (second series), stronger effect = lower value 1.01 | locus YJR043C, strain POL32, stronger effect = lower value 1.01 | locus YJR075W, strain HOC1, stronger effect = lower value 1.03 | locus YKL009W, strain mrt4, stronger effect = lower value 1.03 | locus YKL068W, stronger effect = lower value 1.01 | locus YKL085W, strain MDH1 (second series), stronger effect = lower value 1.07 | locus YKL085W, strain MDH1, stronger effect = lower value 1.07 | locus YKL190W, strain CNB1, stronger effect = lower value 1.01 | locus YKR001C, strain vps1, stronger effect = lower value 1.01 | locus YLR039C, strain RIC1, stronger effect = lower value 1.02 | locus YLR058C, strain SHM2, stronger effect = lower value 1.01 | locus YLR102C, strain apc9, stronger effect = lower value 1.01 | locus YLR262C, strain YPT6, stronger effect = lower value 1.02 | locus YLR268W, strain sec22, stronger effect = lower value 1 | locus YLR330W, strain CHS5, stronger effect = lower value 1.01 | locus YLR342W, strain FKS1 (second series), stronger effect = lower value 1.04 | locus YLR371W, strain rom2, stronger effect = lower value 1 | locus YLR418C, strain cdc73, stronger effect = lower value 1.01 | locus YML016C, strain PPZ1, stronger effect = lower value 1.01 | locus YML032C, strain rad52, stronger effect = lower value 1.02 | locus YML124C, strain tub3, stronger effect = lower value 1.02 | locus YMR078C, strain ctf18, stronger effect = lower value 1.02 | locus YMR223W, strain ubp8, stronger effect = lower value 1.04 | locus YMR307W, strain GAS1, stronger effect = lower value 1.07 | locus YNL067W, strain RPL9B, stronger effect = lower value 1.01 | locus YNL153C, strain GIM3, stronger effect = lower value 0.997 | locus YNL233W, strain BNI4, stronger effect = lower value 1 | locus YNL250W, strain rad50, stronger effect = lower value 1.04 | locus YNL271C, strain bni1, stronger effect = lower value 1.01 | locus YNL298W, strain CLA4, stronger effect = lower value 1.02 | locus YNL307C, strain MCK1, stronger effect = lower value 1.02 | locus YNL322C, strain KRE1, stronger effect = lower value 1.01 | locus YNR052C, strain pop2, stronger effect = lower value 1.01 | locus YOL006C, strain TOP1, stronger effect = lower value 1.06 | locus YOL147C, strain pex11, stronger effect = lower value 1.01 | locus YOR061W, strain CKA2, stronger effect = lower value 1.01 | locus YOR069W, strain VPS5, stronger effect = lower value 1.01 | locus YOR136W, strain idh2, stronger effect = lower value 1.01 | locus YOR144C, strain elg1, stronger effect = lower value 1.01 | locus YOR184W, strain ser1, stronger effect = lower value 1.02 | locus YOR316C, strain cot1, stronger effect = lower value 1.01 | locus YPR119W, strain clb2, stronger effect = lower value 1.01 | locus YPR141C, strain kar3, stronger effect = lower value 1 | locus YPR163C, strain tif3, stronger effect = lower value 1.01 | locus YPR167C, strain met16, stronger effect = lower value 1.01 | strain wtn01, stronger effect = lower value 1.01
